Data published in PubChem BioAssay (NCATS).
Results filed as inconclusive are left out. A call without a number means that no potency is given here. Activity calls are given as the source filed them. Unless noted, the call rests on the fitted dose curve; in most records, active means well fitted inhibition curve with a large enough effect; inconclusive means small, poorly fitted or top-dose-only effect; inactive means no such curve, though single readings can be large or run the other way.

Tests used:
[1] = target: Aldehyde dehydrogenase, mitochondrial (Homo sapiens) (UniProt P05091); assay: qHTS for Inhibitors of the Aldehyde Dehydrogenase Family (ALDH2) Confirmatory screens (AID 2061303; active means well fitted inhibition curve with a large enough effect; title and protocol of this record describe different tests; further: nearly all actives have a fitted effect of over 45% in size; further: potency means the concentration at half of the fitted maximal effect); conditions: ALDH inhibition qHTS; series mostly up to 45.4 µM
[2] = target: Retinal dehydrogenase 2 (Homo sapiens) (UniProt O94788); assay: qHTS for Inhibitors of the Aldehyde Dehydrogenase Family (ALDH1A2) Confirmation screens (AID 2061314); conditions: ALDH1A2 enzyme inhibition qHTS confirmation; series mostly up to 45.9 µM; further: nearly all actives have a fitted effect of over 65% in size
[3] = target: Retinaldehyde dehydrogenase 3 (Homo sapiens) (UniProt P47895); assay: qHTS for Inhibitors of the Aldehyde Dehydrogenase Family (ALDH1A3) Confirmatory screens (AID 2061311); conditions: ALDH inhibition qHTS; series mostly up to 46 µM; further: nearly all actives have a fitted effect of over 60% in size; further: potency means the concentration at half of the fitted maximal effect
[4] = target: Retinaldehyde dehydrogenase 3 (Homo sapiens) (UniProt P47895); assay: qHTS for Inhibitors of the Aldehyde Dehydrogenase Family (ALDH1A3) Primary screen (AID 2061315); conditions: ALDH inhibition qHTS; series mostly up to 56 µM
[5] = target: Aldehyde dehydrogenase 1A1 (Homo sapiens) (UniProt P00352); assay: qHTS for Inhibitors of the Aldehyde Dehydrogenase Family (ALDH1A1) Confirmatory screens (AID 2061316); conditions: ALDH inhibition qHTS; series mostly up to 47.3 µM; further: nearly all actives have a fitted effect of over 65% in size; further: potency means the concentration at half of the fitted maximal effect

| Compound | Potency [1] | Potency [2] | Potency [3] | Potency [4] | Potency [5] |
| --- | --- | --- | --- | --- | --- |
| O=C(NC1CC(=O)N(c2ccccc2)C1)c1ccc(S(=O)(=O)N2CCOCC2)cc1 (configuration not stated) | inactive | inactive | – | – | – |
| O=C([C@@H]1C[C@H](Oc2ccccc2)CN1S(=O)(=O)c1cccc(F)c1)N1CCOCC1 | inactive | inactive | – | – | – |
| COc1cc(O)c(C(CC(=O)N2CCN(c3ccc(F)cc3)CC2)c2ccc3c(c2)OCO3)c(OC)c1 (configuration not stated) | 17.8 µM (active) | – | 12.7 µM (active) | inactive | – |
| COc1ccc(C2=Nn3c(nnc3-c3ccccc3OC)SC2)c(OC)c1 | inactive | – | inactive | inactive | 14.2 µM (active) |
| COc1ccc(S(=O)(=O)N2CCC3(CC2)CC(CC(=O)NC2CC2)CCO3)cc1 (configuration not stated) | inactive | inactive | – | – | – |
| COc1ccc(-c2no[n+]([O-])c2C#N)cc1 | inactive | – | – | inactive | – |
| O=C(Nc1cccc(-c2ccc(N3CCOCC3)nn2)c1)Nc1cccc(C(F)(F)F)c1 | inactive | – | inactive | – | inactive |
| CC(C)N1CCc2c(sc(NC(=O)Cc3ccccc3)c2-c2nc3ccccc3s2)C1 | inactive | – | inactive | inactive | inactive |
| CC(C)(C)OC(=O)N1CCN(c2ccc(NCc3ccc(-c4ccc(C#N)cc4)s3)cc2)CC1 | 0.179 µM (active) | inactive | – | inactive | 12.7 µM (active) |
| Oc1ccc(Nc2nc(-c3ccncc3)nc3ccccc23)cc1F | inactive | – | – | inactive | – |
| CC(C)NC(=O)c1nc(-c2cccnc2)c2cnccn12 | inactive | – | – | – | inactive |
| COc1ccc(-c2ccc(CNc3ccc4[nH]c(=O)[nH]c4c3)o2)cc1Cl | 1.82 µM (active) | – | – | – | 7.26 µM (active) |
